From PubChem
Hits are enriched below; roughly 2.9% of the tested compounds scored in any of these assays.
proKLK7 act: activators of human kallikrein-7 zymogen. P49862. purified proKLK7, EDANS-DABCYL substrate fluorescence; 100% is mature enzyme control, 0% vehicle. hit rate 0.9% among 370,000. activation, % at 7 µM;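 active = activation above the mean of all tested compounds plus 3 SD, computed per campaign excluding outliers beyond control limits, cut at about 13% in these data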
Target sequence (P49862 whole entry, looked up): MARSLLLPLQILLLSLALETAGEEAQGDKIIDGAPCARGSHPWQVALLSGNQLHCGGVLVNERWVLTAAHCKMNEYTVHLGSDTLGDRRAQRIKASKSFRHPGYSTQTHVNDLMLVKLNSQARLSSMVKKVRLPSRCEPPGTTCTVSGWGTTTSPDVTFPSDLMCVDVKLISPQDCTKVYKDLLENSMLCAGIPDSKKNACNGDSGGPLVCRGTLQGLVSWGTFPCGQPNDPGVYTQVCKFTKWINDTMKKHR
SMARCA2 activ: activators of SMARCA2 function; AID 652017; activation, % at 9.1 µM; MG213 cells, MMTV-luciferase reporter, dexamethasone, overnight; hit rate 1% among 370,000; in the data active = activation above about 7.8%;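 note: 0% = vehicle wells and 100% = reference activator wells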
GAA850 FXN act: frataxin GAA850 promoter activation | activation, % at 6 µM | HEK293 lucGAA850 FXN promoter luciferase reporter, 24 h; percent of 10 µM SAHA response | AID 540364 | hit rate 0.56% among 360,000;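 active = activation above the average of all compounds screened plus 3 SD, cutoff fixed separately per campaign, cut at about 7.5% in these data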;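 note: 0% = DMSO wells and 100% = 10 µM SAHA wells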
FAS-TE inh: FAS thioesterase (human) inhibition; recombinant FAS-TE, OMFH fluorogenic substrate, fluorescence endpoint; hit rate 0.67% among 360,000; P49327; inhibition, % at 15 µM; AID 602261;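 active = compounds whose normalised, plate-corrected inhibition of enzyme fluorescence in the single-dose primary screen is 50% or more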;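 note: 0% = DMSO with enzyme and 100% = substrate without enzyme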
SMARCA2 conf: SMARCA2 activation, confirmation screen | shares compounds with SMARCA2 activ | MG213 cells, MMTV-luciferase with dexamethasone, luminescence, overnight; MG213 cells expressing E1A, Rb sequestered; DMSO wells 0%, reference activator 100% | activation, % at 9.1 µM | hit rate 30% among 3,500 | AID 652260;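 active = activation above its plate's cutoff, the mean activation of tested wells plus 3 SD, cut at about 7.9% in these data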
VP16 Luc act: GAL4-VP16 reporter activation counter-screen. activation, % at 9.1 µM. AID 686939. HEK293 GAL4-VP16 pG5luc reporter, luciferase luminescence; scaled: DMSO wells 0%, SAHA wells 100%. hit rate 41% among 3,500. shares compounds with SMARCA2 activ;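 active = activation above the solvent-only control well mean plus 3 SD, averaged across control plates, cut at about 5.2% in these data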
Starred values were filed as active, the others as inactive; . = not tested or not shown.

SMILES | proKLK7 act | SMARCA2 activ | GAA850 FXN act | FAS-TE inh | SMARCA2 conf | VP16 Luc act
COc1ccc(Nc2nc(C)c(C(C)=O)s2)cc1 | -1 | 8.2* | . | -7 | 2 | 10*
CSc1nc(=S)cc(C)[nH]1 | 0 | -2 | 0 | -2 | . | .
O=C(NCc1ccccc1Cl)c1cc(=O)[nH]c2ccccc12 | 2 | 8.4* | 0 | -6 | 3 | 1
CCN(C(=O)COC(=O)c1c(-c2ccccc2)noc1C)C1CCS(=O)(=O)C1 (centres undefined) | -1 | 8.6* | 2 | -12 | -3 | 1
Cc1ccc(/C=C/c2nc3ccccc3c(=O)[nH]2)cc1 | 0 | 8.7* | 3 | -1 | 9.6* | 5.8*
CC1CCCCN1C(=O)CSc1nnc(-c2ccccc2O)o1 (centres undefined) | 0 | 8.9* | 5 | 0 | 2 | 10*
CCOC(=O)c1ccc(COc2ccc(C(C)C)cc2)o1 | -1 | 10* | 7 | 34 | 13* | 14*
CC(=O)C(Cl)C(=O)Nc1ccccc1 (centres undefined) | 1 | 8.5* | 5 | 7 | -14 | 0
CCN(c1ccccc1)S(=O)(=O)c1ccc(OC)c(NC(=O)C2CC(=O)N(Cc3ccccc3)C2)c1 (centres undefined) | 1 | -1 | 1 | 10 | . | .
CC(=O)Nc1ccc(-c2cn3cc(C)ccc3n2)cc1 | 2 | 8.1* | 3 | -6 | 7 | 11*
COc1cccc(NC(=O)[C@H](C)NC(=O)N2CCn3c2nc2ccccc23)c1 | 0 | 1 | -1 | 3 | . | .
COc1ccc([C@H]2CC(=O)C=C(c3ccc(-c4ccccc4)c(F)c3)C2)cc1 | 0 | 1 | 1 | 23 | . | .
CCCNC(=O)C1CC(=O)N(c2ccc(OCc3ccc(Cl)cc3)cc2)C1 (centres undefined) | -1 | 5 | 6 | 2 | . | .
CCn1c(SCC(=O)c2ccc(F)cc2)nnc1-c1ccoc1C | 1 | 9.6* | 1 | -1 | 4 | 2
C=CCNc1nc(Nc2ccc([N+](=O)[O-])cc2)nc(N2CCCC2)n1 | -1 | -4 | 2 | 44 | . | .
O=C(CN1CCCN(Cc2ccc(F)cc2Cl)C1=O)NC1CCCC1 | 0 | -3 | 2 | -6 | . | .
CCC1(c2ccc(Cl)cc2)NC(=S)N(c2ccc(C)cc2)N1 (centres undefined) | 0 | 9.3* | 6 | 15 | 1 | 3
Cc1ccc(-c2nn(-c3ccc(F)cc3)cc2C(=O)N2CCN(C3CCS(=O)(=O)C3)CC2)cc1 (centres undefined) | 0 | 9.5* | 1 | 1 | 4 | 2
COc1ccc(-c2ccc3c(c2)S(=O)(=O)c2cccc(C(=O)N4CCN(c5ccccn5)CC4)c2C3=O)cc1OC | -1 | -4 | 0 | 7 | . | .
COc1ccc(CCNC(=O)c2cc(C(C)C)on2)cc1OC | 0 | -4 | 1 | -3 | . | .
CC(C)n1nnnc1C1c2ccccc2C(=O)N1CCOc1ccccc1 (centres undefined) | -1 | 6 | . | -5 | . | .
CC(C)(C)OC(=O)N1CCC[C@H]1c1nnc(SCc2cccc(Cl)c2)o1 | 0 | -1 | 1 | 8 | . | .
Cc1noc(C)c1CSCC(=O)OCc1nnc(-c2ccc([N+](=O)[O-])cc2)o1 | 0 | 1 | 0 | 39 | . | .
COC(=O)C1=C(CSc2nc3c(cc2C#N)CN(C)CC3)OC(N)=C(C#N)C1c1ccccc1F (centres undefined) | . | . | -2 | -5 | . | .
Cc1ccnc(NC(=O)Cn2cc([N+](=O)[O-])cn2)c1 | 0 | 16* | 5 | -5 | 7 | 5.8*
SMILES | proKLK7 act | SMARCA2 activ | GAA850 FXN act | FAS-TE inh | SMARCA2 conf | VP16 Luc act
Cc1nc2cc(NC(=O)N3c4ccccc4CC3C)ccc2o1 (centres undefined) | 0 | 9.6* | 0 | -8 | 14* | 13*
CCCC(=O)O[C@]1(C(=O)COC(C)=O)CC[C@H]2[C@@H]3C[C@H](F)C4=CC(=O)C=C[C@]4(C)[C@@]3(F)[C@@H](O)C[C@@]21C | 0 | 11* | -7 | 7 | -3 | 2
CCOC(=O)C1=C(C)c2ccccc2N(C(=O)OC)C1(C)C(=O)OCC (centres undefined) | 1 | 8.1* | 4 | 0 | 1 | -1
CCOc1ccc(CCNC(=O)COC(=O)c2cccc(N(C)C)c2)cc1OCC | 1 | 8.1* | 4 | -1 | 3 | 8.7*
Cc1ccc(OCc2cc(C(=O)N3CCCC3)no2)cn1 | 0 | 5 | 6 | -3 | . | .
O=C(/C=C/c1ccc(F)cc1)OCC(=O)c1ccc[nH]1 | 0 | 2 | 2 | -2 | . | .
COc1ccc(-c2coc3c(C(=O)NCCN(C)C)cccc23)c(C)c1 | 0 | -4 | 0 | -8 | . | .
COc1ccc(-c2nn(-c3ccccc3)cc2/C=N/Nc2cccc(C(=O)O)c2)cc1 | 0 | 9.1* | 6 | 15 | -3 | 2
CCOC(=O)/C(C#N)=C/c1c[nH]c2ccccc12 | 0 | 11* | 6 | -24 | 5 | 4
CCN(C(=O)COC(=O)c1cc2ccccc2cc1O)C1CCS(=O)(=O)C1 (centres undefined) | 9 | 0 | -1 | -3 | . | .
COc1cccc(NC(=O)N2CCN(c3ccc(C(F)(F)F)cn3)CC2)c1 | 0 | -2 | -3 | -6 | . | .
COc1cc(/C=N/Nc2ccccn2)ccc1O | -1 | 9.6* | 2 | -4 | 7 | 10*
CCN(CC)CCNC(=O)C(Cl)=C1C(Cl)=C(Cl)C(Cl)=C1Cl | 1 | 10* | 3 | -7 | 21* | 2
Cc1cc(NC(=O)c2ccc(Cl)cc2)c(C)cc1O | 0 | 2 | 2 | 1 | . | .
COc1ccccc1NC(=O)CCN1C(=O)c2ccccc2C1=O | 0 | 9.5* | 1 | -1 | -3 | -1
CCOC(=O)c1c(C)n(CC(O)CN(CC)CC)c2cc(Br)c(OC)cc12 (centres undefined) | 0 | -1 | 0 | -2 | . | .
CC(C)c1[nH]nc2c1C(c1ccc(OC(=O)c3ccco3)cc1)C(C#N)=C(N)O2 (centres undefined) | 0 | -1 | -2 | -7 | . | .
COc1ccc(S(=O)(=O)N2CCCC2)cc1NC(=O)c1ccccc1 | 0 | 8.1* | 3 | 0 | 0 | 2
Nc1c(C(=O)NCCc2ccccc2)nnn1Cc1ccc(Br)cc1F | 0 | -2 | 2 | 3 | . | .
Cc1ccc2c(CN3CCN(CCO)CC3)cc(=O)oc2c1C | 0 | -1 | 2 | -9 | . | .
N#Cc1c2ccc([N+](=O)[O-])cc2[n+]([O-])n1-c1ccccc1 | 0 | 8.5* | -6 | 19 | 13* | 8.9*
O=C1C2C3C=CC(C4CC34)C2C(=O)N1/N=C/c1c[nH]c2ccccc12 (centres undefined) | 0 | -2 | 3 | -8 | . | .
O=C(COC(=O)c1ccccc1NS(=O)(=O)c1cccs1)NCC12CC3CC(CC(C3)C1)C2 | 0 | 8.9* | 0 | 25 | -1 | 1
Cc1c(/C=N/NC(=O)c2ccc(Br)o2)cnn1C | 1 | 14* | 1 | -2 | 2 | 1
CCCCCCCCN1C(=O)[C@H](CC(=O)NCCCC)C[C@@]2(C(=O)OCC)CCCC=C12 | 0 | -6 | . | 16 | . | .
